SRC1 inh – inhibits human SRC1 coactivator; AID 588354; 360,000 compounds, 0.12% hits; HEK293 GAL4-SRC1 luciferase reporter, luminescence; inhibition, % at 3.6 µM; Q15788;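 active means inhibition above the campaign mean plus 3 SD, with each screening campaign given its own cutoff, cut at about 60% in these data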;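 further: 0% = DMSO treated cells and 100% = gossypol at 36 µM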
SRC2 inh – inhibits human steroid receptor coactivator 2; Q15596; HEK293 GAL4-SRC2 luciferase reporter, luminescence; inhibition, % at 9 µM; 370,000 compounds, 0.17% hits; AID 651957;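 active means inhibition above the mean inhibition of all tested compounds plus 3 SD, set per campaign, cut at about 52% in these data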;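 further: 0% = DMSO treated cells and 100% = cells given Gossypol at 36 µM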
Target sequence (Q15596 whole entry, looked up, the tested form may be a part): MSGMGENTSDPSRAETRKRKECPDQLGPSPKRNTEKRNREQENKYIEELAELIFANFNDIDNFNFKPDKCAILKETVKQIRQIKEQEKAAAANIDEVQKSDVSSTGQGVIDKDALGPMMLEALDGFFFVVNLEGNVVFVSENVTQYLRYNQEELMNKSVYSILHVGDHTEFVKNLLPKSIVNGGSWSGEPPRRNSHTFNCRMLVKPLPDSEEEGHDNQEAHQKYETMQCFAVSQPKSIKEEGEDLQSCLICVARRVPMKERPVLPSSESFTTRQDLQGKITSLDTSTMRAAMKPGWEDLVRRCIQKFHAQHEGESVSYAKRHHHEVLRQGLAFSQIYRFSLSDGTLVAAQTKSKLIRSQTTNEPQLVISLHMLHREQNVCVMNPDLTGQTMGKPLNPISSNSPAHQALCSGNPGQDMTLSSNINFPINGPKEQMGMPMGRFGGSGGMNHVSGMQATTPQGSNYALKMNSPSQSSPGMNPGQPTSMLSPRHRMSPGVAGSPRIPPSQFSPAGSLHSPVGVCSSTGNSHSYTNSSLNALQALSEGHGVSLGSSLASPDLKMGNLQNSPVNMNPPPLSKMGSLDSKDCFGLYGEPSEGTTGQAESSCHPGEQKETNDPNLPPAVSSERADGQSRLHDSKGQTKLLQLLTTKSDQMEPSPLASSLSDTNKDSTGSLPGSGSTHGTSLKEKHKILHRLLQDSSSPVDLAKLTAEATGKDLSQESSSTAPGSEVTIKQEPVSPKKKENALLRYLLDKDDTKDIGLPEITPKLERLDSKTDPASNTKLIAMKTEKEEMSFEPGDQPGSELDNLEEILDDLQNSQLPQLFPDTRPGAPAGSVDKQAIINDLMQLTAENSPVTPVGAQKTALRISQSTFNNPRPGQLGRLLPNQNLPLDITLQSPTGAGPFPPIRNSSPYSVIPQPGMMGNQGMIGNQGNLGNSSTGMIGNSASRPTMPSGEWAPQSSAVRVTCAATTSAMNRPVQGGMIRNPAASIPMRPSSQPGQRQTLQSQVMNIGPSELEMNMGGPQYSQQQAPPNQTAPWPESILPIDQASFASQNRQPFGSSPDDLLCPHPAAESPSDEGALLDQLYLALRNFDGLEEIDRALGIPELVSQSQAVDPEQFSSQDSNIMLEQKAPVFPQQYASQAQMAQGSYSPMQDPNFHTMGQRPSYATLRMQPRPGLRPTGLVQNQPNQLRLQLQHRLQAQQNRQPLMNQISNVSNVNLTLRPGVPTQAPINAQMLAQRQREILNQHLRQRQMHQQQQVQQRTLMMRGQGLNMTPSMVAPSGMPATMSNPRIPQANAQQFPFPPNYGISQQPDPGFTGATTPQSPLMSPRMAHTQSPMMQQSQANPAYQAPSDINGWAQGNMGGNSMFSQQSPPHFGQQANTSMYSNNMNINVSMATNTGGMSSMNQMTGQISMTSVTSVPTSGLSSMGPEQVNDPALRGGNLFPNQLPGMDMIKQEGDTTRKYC
LRH-1 inv ag – suppresses constitutive activity of human LRH-1 | 360,000 compounds, 0.13% hits | AID 602396 | inhibition, % at 3.6 µM | HEK293T StAR-luciferase reporter, LRH-1 transfected, 24 h;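 active means inhibition above the mean inhibition of all tested compounds plus 3 SD, cut at about 73% in these data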;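 further: 0% = DMSO wells and 100% = reporter-only cells lacking LRH-1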
SRC3 inh – human NCOA3 inhibition | inhibition, % at 3.6 µM | Q9Y6Q9 | 360,000 compounds, 0.17% hits | HEK293 GAL4-SRC3 luciferase reporter, luminescence | AID 588352;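 active means inhibition above a per-campaign cutoff, the mean of all compounds plus 3 SD, cut at about 60% in these data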;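 further: 0% = DMSO-treated cells and 100% = gossypol-treated cells at 36 µM; higher means less SRC3-driven luciferase light from the GAL4 reporter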
COUP-TFII inh – inhibitors of human COUP-TFII (NR2F2); P24468; HEK293T NGFI-A luciferase reporter, luminescence; inhibition, % at 8.6 µM; 370,000 compounds, 0.7% hits; AID 686940;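 active means inhibition above a per-plate cutoff, mean inhibition of test wells between control levels plus 3 SD, cut at about 38% in these data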;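 further: cells cotransfected with COUP-TFII expression vector driving the NGFI-A reporter; 0% = median of COUP-TF2 test wells and 100% = reporter-only cells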
* = called active by the depositor; · = no result shown. Most compounds without a hit are left out; they make up all but 0.81% or so of the library.

SMILES | SRC1 inh | SRC2 inh | LRH-1 inv ag | SRC3 inh | COUP-TFII inh
COCCn1c(C)cc(C(=O)COc2ccc(C)nc2[N+](=O)[O-])c1C | 39 | 54* | 18 | 37 | 5
CCC(=O)N1CCCC(C)(C(=O)Nc2ccc(C)c(C)c2)C1 (stereo not drawn) | -4 | -10 | -7 | -11 | 1
OCC1OC(n2cnc3c(NCc4ccco4)ncnc32)C(O)C1O (stereo not drawn) | 51 | -11 | 57 | 63* | -5
O=c1[nH]c(=O)n(C2C[C@H](O)[C@@H](CO)O2)cc1C(F)(F)F (stereo partly drawn) | 75* | -6 | -29 | 73* | -19
CCCCC(=O)NC(c1ccc(C(C)C)cc1)c1ccc2cccnc2c1O (stereo not drawn) | 42 | 25 | 7 | 68* | -5
CCCCNC(=O)C[C@@H]1C(=O)N(Cc2ccc(OC)cc2)/C2=C/CCCCC[C@@]21C(=O)OCC | · | 21 | · | · | -7
CN1C=C/C(=C\c2cc[n+](C)c3ccccc23)c2ccccc21 | 53 | 23 | 81* | 38 | 46*
N=c1c2c(n(Cc3ccc(F)cc3)c3c1CCC3)CCC2 | 36 | 16 | 74* | 50 | 36
O=C(/C=C/c1cn(-c2ccccc2)nc1-c1cccnc1)c1ccco1 | 2 | 64* | 2 | 8 | 2
COc1cc(NS(C)(=O)=O)ccc1Nc1c2ccccc2nc2ccccc12 | 62* | -23 | 46 | 64* | -63
O=C(Cn1c(=O)cnc2ccccc21)N1CCN(S(=O)(=O)c2ccccc2Br)CC1 | -16 | -9 | -16 | 10 | -18
Cc1sc(-c2ccccn2)nc1OC(=O)c1ccc(Cl)c(Cl)c1 | -6 | 6 | -21 | 3 | 0
Cc1cc(Cl)ccc1OCCCC(=O)NCCN1C(=O)S/C(=C\c2cccnc2)C1=O | -14 | -8 | -35 | -7 | -2
C[C@H]1CN([C@@H](C)CO)C(=O)CCCn2nncc2CO[C@H]1CN(C)C(=O)NC1CCCCC1 | 5 | 6 | 12 | 7 | 2
CC(=O)n1cc(N(C(=O)CCl)c2ccc(C)cc2)c2ccccc21 | -6 | 61* | 39 | 27 | 37
C=CCNC(=S)N/N=C(\C)c1ccccn1 | -41 | 14 | 101* | 23 | 11
CC(C)n1cnc2c(NCc3ccccc3)cc(N[C@H](C)CO)cc21 | 89* | · | 90* | 92* | ·
CS/C(=C\[N+](=O)[O-])Nc1ccc(OC(F)(F)F)cc1 | 21 | 22 | 80* | 24 | 2
O=C1CCCN2N=C(SCC(=O)Nc3cccc(Cl)c3)SC2=N1 | 10 | 13 | -5 | 3 | 23
C=C1C(=O)[C@@]23[C@H](O)C[C@@H]4C(C)(C)CC[C@H](O)[C@@]4(C)[C@@H]2CC[C@@H]1[C@H]3O | 44 | 60* | 38 | 35 | 23
CCCN(CCC)c1ncnc2nc[nH]c12 | 59 | 37 | 27 | 65* | 25
COc1cccc(/C=C/C(=O)OCC(=O)N2CCCC2)c1OC | -22 | 4 | -16 | 86* | -39
CSc1nnc(NC(=O)c2nc(S(=O)(=O)Cc3cccc(C)c3)ncc2Cl)s1 | -43 | 56* | 14 | -17 | 17
CCn1c(=S)[nH]c2c(=O)n(C)c(=O)n(C)c21 | 4 | 4 | 6 | 6 | 5
CNc1cccnc1C=NNC(N)=S | 80* | 34 | 49 | 80* | -11
SMILES | SRC1 inh | SRC2 inh | LRH-1 inv ag | SRC3 inh | COUP-TFII inh
O=C(NCCc1ccccc1)c1ccc(Cl)c(S(=O)(=O)N2CCCC2)c1 | -26 | · | -16 | -45 | ·
Cc1ccc2c(c1)N(CC(=O)Nc1ncccc1C)C(=O)C(C(C)C)O2 (stereo not drawn) | -10 | 0 | 6 | -4 | 6
CN(C)NC1=CC(=[N+]2CCCC2)CC(C)(C)C1 | -2 | -4 | 6 | 24 | -14
c1csc(C2=Nn3c(nnc3-c3ccncc3)SC2)c1 | 65* | 43 | 41 | 60 | 29
O=C(Nc1ccccc1)c1ccc(S(=O)(=O)NCc2cccnc2)cc1 | 29 | 4 | -6 | -1 | 32
CCCCC(=O)NC(c1ccccc1)c1ccc2cccnc2c1O (stereo not drawn) | 40 | -11 | 89* | 66* | -5
Cc1cc(C)n(-c2ccc(C(=O)N3CCN(S(=O)(=O)c4ccc(Cl)cc4)CC3)cc2)n1 | -21 | -7 | -14 | 7 | -5
Cc1[nH]c2ccccc2c(=O)c1C(=O)/C=C/c1ccccc1 | 64* | 65* | 41 | 72* | 11
CC(C)n1nnnc1SCC(=O)N1N=C(c2cccs2)CC1c1cccs1 (stereo not drawn) | -36 | -42 | -16 | -37 | -32

Source: PubChem (The Scripps Research Institute Molecular Screening Center)
